Source: PubChem BioAssay (several laboratories)
Shown are actives, neighbours in structure and some others; about 32% of the full set was active somewhere.
CYP2C19 inh: human CYP2C19 inhibition; CYP2C19 Supersomes, luciferin-H EGE luminescence, 30 min; inhibition, % at 5 µM; 21% of 96,000 active; AID 778; P33261;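 active means CYP2C19 inhibition above a set limit at 5 µM in the primary screen, cut at about 50% in these data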
Target sequence (P33261 whole entry, looked up): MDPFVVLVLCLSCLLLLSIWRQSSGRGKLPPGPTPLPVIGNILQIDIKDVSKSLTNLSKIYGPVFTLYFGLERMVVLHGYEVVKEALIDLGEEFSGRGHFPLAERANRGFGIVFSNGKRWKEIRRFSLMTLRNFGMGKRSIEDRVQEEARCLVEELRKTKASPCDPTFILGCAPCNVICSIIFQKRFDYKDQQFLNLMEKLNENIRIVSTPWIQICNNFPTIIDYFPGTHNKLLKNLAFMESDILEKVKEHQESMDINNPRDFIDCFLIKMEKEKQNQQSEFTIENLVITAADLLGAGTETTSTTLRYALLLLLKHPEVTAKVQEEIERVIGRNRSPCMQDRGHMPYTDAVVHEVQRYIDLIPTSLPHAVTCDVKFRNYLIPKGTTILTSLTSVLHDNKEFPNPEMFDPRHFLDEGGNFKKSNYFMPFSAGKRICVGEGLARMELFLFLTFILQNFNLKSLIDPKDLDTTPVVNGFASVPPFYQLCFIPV
CYP2C19 act: activators of human cytochrome P450 2C19. recombinant CYP2C19, luciferin-H EGE luminescence; hits give high values; 0 = fully inhibited enzyme, 1 = untreated enzyme. activation factor at 5 µM. 96,000 tested, under 10 active;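 active means activation factor of at least 2 at 5 µM in the primary screen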
CYP2C9 inh: human CYP2C9 inhibition; P11712; 20% of 96,000 active; inhibition, % at 5 µM; CYP2C9 Supersomes, luciferin-H conversion, luminescence;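 active means blocking of liver enzyme CYP2C9 beyond about 50% at 5 µM, limit read from the data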
PostGolgi yeast: growth inhibition of a yeast mutant, post-Golgi transport screen; post-Golgi transport phenotypic cell assay; inhibition, % at 10 µM; 0.9% of 98,000 active;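 further: yeast cells grown in 1536-well plates; yeast grown about 18 h at 30C before absorbance read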
PostGolgi ctrl: yeast control strain growth, post-Golgi counter-screen. 5% of 98,000 active. efflux-deficient yeast background strain, growth absorbance A615, 16 h. inhibition, % at 10 µM
CYP2C9 act: increases human cytochrome P450 2C9 activity. P11712. recombinant CYP2C9, luciferin-H conversion, luminescence; hits give high values; factor 1 = untreated enzyme, 0 = blocked. activation factor at 5 µM. 1.4% of 96,000 active. AID 1024;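 active means activation factor of 2 or more for CYP2C9 at a 5 µM dose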
Large screens that a line does not name were inactive. Unless noted, no stated cut-off is given here; in the data, active means inhibition above about 30%; inactive means the rest.

COc1cccc(Cn2c(C3CC3)nc3ccc(NC(=O)c4ccco4)cc3c2=O)c1	PostGolgi ctrl 31
Cc1cccn2c(=O)c3cc(C(N)=S)c(=N)n(CCCOC(C)C)c3nc12	CYP2C19 inh 86.2
CC(=O)N1CCC(=NNS(=O)(=O)c2cccc([N+](=O)[O-])c2)CC1	none
Cc1ccsc1C(=O)Nc1ccccc1N1CCOCC1	none
Cc1cccc(C(=O)Oc2ccccc2-c2nnco2)c1	none
CCC(C)(C)NC(=O)C(c1cccn1C)N(C(=O)Cn1nnc2ccccc21)c1ccc(F)cc1 (centres undefined)	none
Cc1cc(C(=O)CSc2nnc(-c3ccc(F)cc3)o2)c(C)n1CC1CCCO1 (centres undefined)	none
CCOC(=O)C1CCN(C(=O)Nc2ccc3nc(C)c(C)nc3c2)CC1	none
O=C(CSc1ncn(-c2ccccc2)n1)Nc1ccc2c(c1)OCO2	CYP2C19 inh 95, CYP2C9 inh 90
C=C(C)c1cccc(C(C)(C)NC(=O)N2CCN(CC(N)=O)CC2)c1	none
Cc1cc(NC(=O)CSc2nc3ccccc3[nH]2)no1	none
Cc1cccc(OCC(=O)NCc2ccncc2)c1C	CYP2C19 inh 74.2, CYP2C9 inh 55.1
c1ccc(-c2nn3c(-c4ccccc4)nnc3s2)cc1	none
O=C(COC(=O)Cc1ccc(S(=O)(=O)N2CCOCC2)s1)NCCc1ccccc1	CYP2C9 inh 60
O=C(Cc1ncc(C(F)(F)F)cc1Cl)N1CCN(c2ccccn2)CC1	none
Cc1nn(C(=O)c2ccccc2)c2c1C(=O)CC(C)(C)C2	CYP2C19 inh 80, CYP2C9 inh 69
Cc1ccc(S(=O)(=O)CCCS(=O)(=O)c2ccc(C)cc2)cc1	CYP2C19 inh 51.9
CCCCCCNC(=O)Nc1ccccc1	CYP2C19 inh 96.1, CYP2C9 inh 56.3
COC(=O)C1=C(N)Oc2cc(C)n(CC3CCCO3)c(=O)c2C1c1ccc(Cl)cc1 (centres undefined)	CYP2C19 inh 67.2, CYP2C9 inh 57.2
CCOC(=O)c1nn(-c2ccccc2)c(=O)c(C#N)c1C	CYP2C19 inh 70
COc1ccc(-c2cc(CCCC(=O)NCc3ccccn3)no2)cc1	CYP2C19 inh 56, CYP2C9 inh 67
O=S(=O)(c1ccccc1)N1N=C(c2cccs2)CC1c1ccc(F)cc1 (centres undefined)	none
COc1ccccc1CNc1nc2nc(C)c(C)c(=O)n2[nH]1	CYP2C9 inh 70.2
Cc1ccc(Cl)cc1N1CCN(S(C)(=O)=O)CC1	none
O=C(CN1CCN(c2ncc(C(F)(F)F)cc2Cl)CC1)N1CCN(c2ncc(C(F)(F)F)cc2Cl)CC1	CYP2C19 inh 61.5, CYP2C9 inh 82.0, PostGolgi ctrl 30.2
CCOCC(O)CS(=O)Cc1ccccc1 (centres undefined)	none
O=C(COC(=O)c1ccccn1)Nc1ccc(S(=O)(=O)N2CCOCC2)cc1	none
COc1ccc(Nc2nc3ccccc3nc2NS(=O)(=O)c2cccs2)cc1	CYP2C9 inh 87.5, PostGolgi ctrl 35.5
Cc1ccc(S(=O)(=O)Nc2ccc3c(c2)nc(CN2CCCC2)n3C)cc1	none
CCCCN(CCCC)S(=O)(=O)c1ccc(NC(=O)Cc2cccs2)cc1	CYP2C19 inh 66, CYP2C9 inh 89
O=C(NC1CCCCC1)c1cc2nc3c(c(C(F)(F)F)n2n1)CCCC3	none
CCOC(=O)c1cc2c(C)n(-c3ccc(OCC)cc3)c(C)c2ccc1=O	CYP2C19 inh 63.5
CC1Cc2nc(SCC(=O)Nc3ccc4c(c3)OCO4)n(Cc3ccccc3)c(=O)c2S1 (centres undefined)	CYP2C19 inh 84, CYP2C9 inh 75
Cc1cc(C)cc(NC(=O)C2CCCN(S(=O)(=O)c3cnc[nH]3)C2)c1 (centres undefined)	CYP2C19 inh 81, CYP2C9 inh 93
Cc1ccc(NC(=O)c2cc(NC(=O)c3ccco3)ccc2N2CCOCC2)cc1Cl	CYP2C9 inh 69
Cc1nn(Cc2ccccc2)c(Cl)c1C(=O)OCc1nnc(-c2ccc(Cl)cc2)o1	CYP2C9 inh 62
O=C(CSc1nc(N2CCCCC2)nc(N2CCCCC2)n1)N1CCN(c2ccccc2)CC1	CYP2C19 inh 77, CYP2C9 inh 83 (no result: PostGolgi yeast, PostGolgi ctrl)
COc1cc(OC)cc(C(=O)N2CCN=C2SCc2cccnc2)c1	CYP2C19 inh 100, CYP2C9 inh 90
O=C1NC(=O)C(CC(=O)N(Cc2ccco2)C2(C(=O)NC3CCCC3)CCCCC2)N1 (centres undefined)	none
Cc1ncc(CSc2nnnn2-c2ccccc2)c(N)n1	CYP2C19 inh 63.6, PostGolgi ctrl 31.7
Cc1nn(-c2ccccc2)c(C)c1/C=N/NC(=O)CSc1nc2ccccc2c(=O)n1-c1ccc(Br)cc1	CYP2C9 inh 51
COc1ccc(S(=O)(=O)CCC(=O)NC2CCCCC2)cc1	none
Cc1ccc(C(=O)NCc2ccco2)cc1[N+](=O)[O-]	none
O=C(CSc1nc(-c2ccccc2)cc(=O)[nH]1)Nc1ccccn1	none
COc1cc(OC)nc(NC(=O)COC(=O)C2CCCCC2)n1	none
CCc1ccc(NC(=O)COn2nnc3ccc(S(=O)(=O)N(C)C)cc32)cc1	CYP2C19 inh 82.4, CYP2C9 inh 81.5
Cn1nc(OC(=O)Nc2ccc(Cl)cc2)cc1C(F)(F)F	none
COc1cccc(C2C(C(=O)c3cc4ccccc4o3)=C(O)C(=O)N2c2cc(C)on2)c1OC (centres undefined)	none
C(=N\N(c1ccccc1)c1ccccc1)/c1ccc2c(c1)OCO2	CYP2C9 inh 56
COc1ccc(CNc2nc3nc(-c4ccccc4)cc(=O)n3[nH]2)cc1OC	none
CCOC(=O)c1ccc(NC(=O)NCc2ccncc2)cc1	CYP2C9 inh 73
Cc1ccc(NC(=O)c2ccc(CSc3ccccn3)cc2)cc1	none
Cc1cc(N2C(=O)CCC2=O)ccc1NC(=O)c1cccs1	none
CCCCCn1c(=O)[nH]c2c(c1=O)CCC2	none
Cc1csc(NC(=O)Cc2c[nH]c3ccccc23)n1	none
CCO/C=C/C(O)(CNC(=O)COc1ccccc1F)C(F)(F)F (centres undefined)	CYP2C19 inh 84.8
CCOC(=O)c1cnc2c(C)cccc2c1NCc1ccco1	none
COCCCNC(=O)C1CCN(c2nc(C)cc(C)n2)CC1	none
COCCn1c(=O)[nH]c2cc(C(=O)NCC3CCCO3)ccc2c1=O (centres undefined)	none
O=C(Cc1cccs1)N(Cc1ccco1)C1(C(=O)NC2CCCC2)CCCCC1	CYP2C9 inh 59.9
O=C(COc1ccc(S(=O)(=O)N2CCOCC2)cc1)Nc1ccc(Cl)c(C(F)(F)F)c1	CYP2C9 inh 53
CCCC(=O)Nc1cc(C)c(NC(=O)c2ccccn2)cn1	CYP2C19 inh 54
O=S(=O)(Nc1cccc2cccnc12)c1ccc(S(=O)(=O)N2CCCC2)cc1	none
CCC(C)(C)n1nnnc1C(c1cc2cc3c(cc2[nH]c1=O)OCO3)N1CCN(C)CC1 (centres undefined)	PostGolgi yeast 30
O=C(OCC(=O)N1CCN(C(=O)c2ccco2)CC1)c1cc(-c2ccc(Cl)c(Cl)c2Cl)nc2ccccc12	CYP2C9 inh 69.3
O=C(NCc1ccco1)NC12CC3CC(CC(C3)C1)C2	none
CC(=O)Cc1nsc(NC(=O)C2Cc3ccccc3C(=O)O2)n1 (centres undefined)	none
CCc1nc(SCC(=O)Nc2cccc(C(F)(F)F)c2)c2c(=O)n(C)c(=O)n(C)c2n1	CYP2C19 inh 66.4, CYP2C9 inh 51.6
